# tim23-1 inh = growth inhibitors of tim23-1 mutant yeast. S. cerevisiae tim23-1 growth, BacTiter-Glo luminescence, 24 h. AID 463212. 330,000 tested, 1.3% active. inhibition, % at 20 µM;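 active means growth inhibition of the mutant yeast at or above 50%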;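 further: temperature-sensitive mutant grown at 25 °C; plate controls were DMSO-treated mutant yeast for no effect and medium wells lacking yeast for full effect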
# NALP3 yeast inh = NALP3 inhibition in yeast | Yeast reconstituted NLRP3/ASC/caspase-1, beta-gal luminescence, 24 h | inhibition, % at 10 µM | 330,000 tested, 0.39% active | AID 2825;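 active means inhibition of 50% or more; inactive means inhibition below 50%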;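 further: plate controls were induced DMSO wells for no effect and uninduced yeast grown without galactose for full effect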
# TIM10 inh = inhibits growth of TIM10 yeast strain. S. cerevisiae TIM10 strain growth, BacTiter-Glo luminescence, 24 h. inhibition, % at 10 µM. 330,000 tested, 1.4% active;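 active means inhibition of 40% or more at the single tested concentration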;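 further: wild-type TIM10 isogenic control strain grown at permissive 25 °C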
# Yeast superoxide = lowers age-related superoxide in aged yeast cells; superoxide response (% of plate mean), % at 10 µM; 330,000 tested, 0.18% active; S. cerevisiae aged cells, superoxide DHE fluorescence; hits give low values; AID 2690;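 active means superoxide response under a set limit, about three screen SD below normal, cut at about 65% in these data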;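 further: yeast aged for seven days with compound at 30 °C before DHE staining; 100% = average MFI of all compound-treated wells on the plate with controls excluded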
# tim10-1 inh = inhibits growth of tim10-1 mutant yeast. inhibition, % at 20 µM. AID 463190. 330,000 tested, 2.2% active. S. cerevisiae tim10-1 ts strain growth, BacTiter-Glo, 24 h;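 active means inhibition of at least 40%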;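 further: mutant grown at 25 °C; 0% = DMSO wells with yeast and 100% = wells holding no yeast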
# tim10-1 conf = confirmation of tim10-1 mutant yeast growth inhibitors; shares compounds with tim10-1 inh; S. cerevisiae tim10-1 ts strain growth, BacTiter-Glo, 24 h; inhibition, % at 20 µM; 7,400 tested, 56% active; AID 463213;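 active means inhibition of yeast growth at or above a set limit in either of two repeat tests at 20 µM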;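 further: tim10-1 mutant grown at permissive 25 °C to find synthetic lethal compounds; 0% = DMSO yeast wells and 100% = medium wells without yeast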
# * hit, by the source's call; / = no result given. Rows were chosen to be rich in hits. Some 3.8% of all compounds tested hit in one or more screens of this group.
SMILES,tim23-1 inh,NALP3 yeast inh,TIM10 inh,Yeast superoxide,tim10-1 inh,tim10-1 conf
Cc1ccc2nc(SCC(=O)N/N=C/c3ccc(C(=O)O)cc3)cc(C)c2c1,0,17,3,104,-6,/
Cc1nc2sccn2c(=O)c1S(=O)(=O)N1CCN(c2cccc(C(F)(F)F)c2)CC1,38,-7,29,114,42*,27
CCCN1CCN(S(=O)(=O)c2ccc3c(c2)NC(=O)C(C)C(=O)N3)CC1 (stereo unspecified),-6,9,-4,84,-5,/
COc1ccc(C(=O)CCNc2ccc(C)c(Cl)c2)cc1,14,14,-15,110,-14,/
CCOC(=O)NC(=O)c1cn(N(C)c2ncc(C(F)(F)F)cc2Cl)c(=O)[nH]c1=O,5,5,-7,119,2,/
CCOC(=O)C(CCSC)Nc1nc(Cl)nc(Nc2ccc(Cl)cc2)n1 (stereo unspecified),33,2,4,110,31,/
COc1ccc(-c2c(C)nn3c(N4CCN(Cc5ccccc5)CC4)cc(C)nc23)cc1OC,41,20,15,110,34,/
Oc1ccc(-c2csc(-c3c[nH]c4ccccc34)n2)c(O)c1,36,22,-15,90,-21,/
CC(C)Oc1ccccc1/C=N/NC(=O)C1CC1,1,15,-4,95,1,/
COc1cc(OC)c(C(=O)O/N=C(\N)c2cccc(C)c2)cc1OC,36,23,28,94,48*,41*
O=C(Nc1nccs1)C1CCN(S(=O)(=O)c2ccccc2)CC1,14,20,-2,106,-4,/
Cc1ccc(S(=O)(=O)N2CCC(C(=O)NCCC3=CCCCC3)CC2)c(C)c1,23,35,-4,103,8,/
CCc1nnc(NC(=O)c2cc3c(s2)CCCCC3)s1,-10,-5,-2,88,11,/
NC(=S)N1OC[C@@H]2COc3ccc4ccccc4c3[C@@H]21,30,13,39,100,41*,21
O=C1/C(=C\c2ccco2)CCC/C1=C\c1ccco1,48,3,30,106,38,/
CC(=O)Oc1ccc(/C=C2/Oc3ccccc3C2=O)cc1,40,5,26,96,44*,8
Cc1ccc(C(=O)Nc2ccc(S(=O)(=O)N3CCOCC3)cc2)cc1C,35,20,29,106,41*,15
O=C(COC(=O)c1ccc(NS(=O)(=O)c2cccs2)cc1)NCc1ccco1,-20,10,-7,90,-15,/
COc1ccccc1/C=N/Nc1nccnc1Cl,20,17,-9,87,16,/
COC(=O)C1=C(C)N(c2ccc(C(=O)OC)cc2)C(=O)C1,9,-1,9,100,33,/
C=CCSC1=N/C(=C\c2cc(OCC)c(OC(C)=O)c([N+](=O)[O-])c2)C(=O)S1,27,-57,12,117,42*,25
Cc1cc(NC(=O)CSCC(=O)Nc2ccccc2N2CCCCC2)no1,17,0,-2,92,20,/
CC(C)(C)c1ccc(C(=O)CC(Sc2ccc(Cl)cc2)C(=O)O)cc1 (stereo unspecified),42,10,40,103,41*,51*
COc1ccc(-c2oc3ncnc(NCCN4CCOCC4)c3c2-c2ccc(OC)cc2)cc1,39,12,38,103,48*,29*
O=C(NCc1cccnc1)c1ccc(-c2cc(Cl)ccc2Cl)o1,33,17,15,99,40*,30
SMILES,tim23-1 inh,NALP3 yeast inh,TIM10 inh,Yeast superoxide,tim10-1 inh,tim10-1 conf
CCOC(=O)C1=C(CSc2nc(C)ccc2C#N)OC(N)=C(C#N)C1c1cccc(OC)c1OC (stereo unspecified),25,24,39,81,45*,45*
S=C(NCCC(c1ccccc1)c1ccccc1)Nc1ccc(Cl)cc1,27,30,34,112,55*,20
COc1ccc(/C(N)=N/OC(=O)Cc2ccccc2OC)cc1,20,16,23,102,49*,32*
CCn1cc(CN2CCCC(CNC(=O)COc3ccccc3OC)C2)c(C)n1 (stereo unspecified),0,18,-13,87,-9,/
COCC(=O)Nc1cc(Cl)ccc1C,1,-3,0,107,6,/
COc1cc2c(cc1NC(=S)Nc1cccc(C(F)(F)F)c1)oc1ccccc12,40,15,36,115,40*,23
Cc1ccc(Sc2nnc(Cc3ccccc3)c3ccccc23)cc1,34,22,24,110,41*,27
O=c1c2ccccc2c(/C=N/NS(=O)(=O)c2ccccc2)c(O)n1-c1ccccn1,-7,8,1,102,0,/
O=C(CCn1c(=S)oc2ccccc21)NCCC1=CCCCC1,9,14,12,108,14,/
CCCN(CCC)c1ncnc2nc[nH]c12,25,9,3,95,45*,13
Cc1cccc(NC(=S)N(CCN2CCOCC2)Cc2ccccc2F)c1,16,-3,-6,114,42*,5
COc1ccc(S(=O)(=O)Cc2ccc(C(=O)N3CCN(c4cc(C)ccc4C)CC3)o2)cc1,29,8,12,109,45*,-5
CCOC(=O)C1CCCN(C2=NC(=O)/C(=C/c3ccc(OC)cc3)S2)C1 (stereo unspecified),33,10,20,104,47*,31*
CC12CC(c3ccccc3O1)N(C(=O)c1ccco1)C(=S)N2c1ccccc1 (stereo unspecified),46,7,38,98,42*,27
CC(C)c1ccc(Nc2c([N+](=O)[O-])c(=O)n(C)c3ccccc23)cc1,15,30,7,109,51*,52*
O=C(CCNc1cc(Cl)cc(Cl)c1)c1cccs1,42,12,35,98,46*,19
COc1ccccc1-c1cc(C(F)(F)F)nc(S(=O)(=O)CCCC(=O)N2CCOCC2)n1,33,13,30,89,40*,18
O=C1C(c2c(O)[nH]c3ccccc23)=Nc2ccccc21,23,11,4,105,33,/
CC(C)c1ccc(/C=N/n2c(COc3ccccc3)n[nH]c2=S)cc1,32,37,18,115,43*,21
CCOc1ccc(S(=O)(=O)N(CC)CC(=O)NCc2cccnc2)cc1,1,5,-15,112,4,/
Cc1ccc(F)cc1NC(=O)c1cnccn1,3,19,-3,102,-17,/
O=C(NCc1n[nH]c(=S)n1-c1ccc(Br)cc1)c1ccc(S(=O)(=O)N2CCCCC2)cc1,5,19,1,86,-16,/
CCOC(=O)Cc1csc(NC(=S)NC(=O)C(C)(C)C)n1,34,-3,17,107,41*,18

# Compound activity: PubChem BioAssay, several laboratories
